Measurements as given in PubChem BioAssay (NCATS).
Where “and” joins values, the source holds several entries; their conditions need not be identical. Identical values can stand only once. Records with an inconclusive call do not appear. Calls of active or inactive are those of the source. Unless noted, calls follow the shape of the dose curve; as a rule, active = well fitted curve in the direction sought with a large enough effect; inconclusive = small, poorly fitted or top-dose-only effect, or another doubt; inactive = no such curve, though single readings can be large; an effect the other way counts as inactive or inconclusive.

Assays:
[1] = Cell Viability - BJ (AID 421; calls by dose curve;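 also: potency is read from the fitted curve at half-maximal effect; cells exposed to compound for 40 hours at 37 °C before readout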); conditions: BJ fibroblast viability, qHTS
Method in brief: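 Normal human BJ foreskin fibroblasts, 1500/well in complete medium, treated 40 hr at 37 °C. Cellular ATP by CellTiter-Glo luminescence; normalized to DMSO and 100 uM tamoxifen, AC50 from Hill fit.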

[2] = Cell Viability - HUV-EC-C (AID 542); conditions: HUV-EC-C endothelial cell viability, qHTS; series mostly up to 92.2 µM;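 also: cells exposed to compound for 40 hours; % is scaled to controls: 0 for no effect and ±100 for the full control effect; nearly all actives have a fitted effect of over 35% in size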
Method in brief: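 Decrease in cellular ATP, quantified by luciferase luminescence, reflects toxicity in normal human vascular endothelial HUV-EC-C cells given compound for 40 hr in complete culture medium. Values are AC50s from concentration-response curves.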

[3] = Cellular Toxicity (caspase-3) HUV-EC-C (AID 656); conditions: HUV-EC-C cells, caspase-3 activation (apoptosis), vehicle = 0, 100 µM tamoxifen = 100%; series mostly up to 92.2 µM
Method in brief: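 Read-out: luminescence proportional to caspase 3/7 activity, measured 20 min after adding Caspase-Glo 3/7 reagent. Cells (HUV-EC-C) had received compound for 16 hr at 37°C. Increases relative to DMSO and 100 uM tamoxifen gave concentration-response AC50 values.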

[4] = Cellular Toxicity (caspase-3) MRC-5 (AID 659); conditions: MRC-5 cells, luminescence, normalized: DMSO 0%, 10 µM staurosporine 100%; series mostly up to 91.7 µM
Method in brief: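 Luminescence from caspase-cleaved aminoluciferin substrate (Caspase-Glo 3/7, 1 hr RT) reports caspase 3/7 activity in MRC-5 lung fibroblasts after 16 hr compound exposure. Normalized to DMSO basal and 10 uM staurosporine as 100%; AC50 from Hill fits.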

[5] = Cellular Toxicity (caspase-3) Mesangial (AID 660); conditions: mesangial cells, normalized: DMSO 0%, 100 µM tamoxifen 100%; series mostly up to 91.7 µM;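 also: cells exposed to compound for 16 h before the caspase read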
Method in brief: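 Concentration-response qHTS: compound-induced rise in caspase 3/7 luminescence in human mesangial cells after 16 h, normalized to DMSO and 100 uM tamoxifen controls.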

[6] = Cellular Toxicity (caspase-3) SK-N-SH (AID 661); conditions: SK-N-SH caspase-3 activation, qHTS; series mostly up to 91.7 µM
Method in brief: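 Caspase 3/7 activation is measured as a luminescence increase from aminoluciferin released by substrate cleavage in SK-N-SH cells after 16 hr compound treatment; values are AC50 from concentration-response curves.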

[7] = Cellular Toxicity (caspase-3) Hek293 (AID 664); conditions: HEK293 caspase-3 activation, DMSO = 0%, 100 µM tamoxifen = 100%; at 92.2 µM (top of the series);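 also: cells exposed to compound for 16 h at 37 °C before readout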
Method in brief: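 Activation of caspase-3/7 is measured as increased luminescence from cleaved peptide-aminoluciferin substrate in HEK293 cells treated 16 hours at 37 °C. AC50 values come from Hill-equation fits of concentration-response data.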

[8] = Cellular Toxicity (caspase-3) NIH 3T3 (AID 666); conditions: NIH 3T3 caspase-3 activation, apoptosis/toxicity; series mostly up to 92.2 µM;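 also: caspase signal read after 16 h compound exposure; 0% = DMSO basal and 100% = 100 µM tamoxifen stimulation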
Method in brief: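 Concentration-response qHTS in NIH 3T3 mouse fibroblasts scores caspase-3/7 activation as rising luminescence after 16 hr compound exposure. Signals are scaled between DMSO-only and 100 uM tamoxifen.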

[9] = MultiTox-Fluor Cytotoxicity Assay - LYMP1-001 - Dead Cells (AID 946); conditions: LYMP1-001 lymphoblastoid cells, dead-cell protease fluorescence; series mostly up to 92.2 µM;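 also: 0% = DMSO and 100% = tetraoctylammonium bromide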
Method in brief: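 LYMP1-001 lymphoblastoid cells (2500/well) treated 16 h at 37 C. Dead-cell protease cleavage of bis-AAF-R110 read at Ex/Em 485/520. Normalized to DMSO and 15 uM tetraoctylammonium bromide; AC50 from Hill fits.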

[10] = Cell Viability - LYMP1-002 - Assay at 16 hr (AID 948); conditions: LYMP1-002 lymphoblastoid cell viability; series mostly up to 92.2 µM;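 also: 0% = DMSO alone and full effect = 92 µM tetraoctylammonium bromide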
Method in brief: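 Acute cytotoxicity is scored as a concentration-dependent fall in intracellular ATP in a human lymphoblastoid line (LYMP1-002) after 16 hr compound exposure at 37 C, measured by luciferase luminescence.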

[11] = MultiTox-Fluor Cytotoxicity Assay - LYMP1-003 - Live Cells (AID 962); conditions: LYMP1-003 lymphoblastoid cells, MultiTox-Fluor live-cell protease fluorescence; series mostly up to 92.2 µM;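 also: 0% = DMSO only and full loss = 92 µM tetraoctylammonium bromide; cytotoxic hits lower the live-cell protease signal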
Method in brief: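 Cells plated at 2500 per well and incubated 5 hr; compounds added and incubated 16 hr at 37 C; MultiTox-Fluor reagent added for 60 min at room temperature; fluorescence of liberated AFC measured at 405/510 nm.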

[12] = Cell Viability - LYMP2-003 (AID 965); conditions: LYMP2-003 lymphoblastoid cell viability; series mostly up to 92.2 µM;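 also: cells exposed to compounds for 24 h before reading; 0% = DMSO only and full effect = 92 µM tetraoctylammonium bromide; nearly all actives have a fitted effect of over 50% in size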
Method in brief: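 Acute cytotoxicity is scored as a concentration-dependent drop in intracellular ATP, measured by luciferase luminescence in human lymphoblastoid cells treated for 24 hours at 37 C. AC50 values derive from Hill-equation modelling.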

[13] = Cell Viability - LYMP2-013 (AID 970); conditions: LYMP2-013 lymphoblastoid cells viability; series mostly up to 92.2 µM;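 also: cells exposed to compound for 24 h at 37 °C; 0% = DMSO only and full inhibition = tetraoctylammonium bromide control; nearly all actives have a fitted effect of over 55% in size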
Method in brief: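 Acute toxicity was measured in human lymphoblastoid cells (2500/well) exposed to compound titrations for 24 hr, with ATP luminescence (CellTiter-Glo) as read-out and AC50 fitted by Hill equation.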

[14] = Cell Viability - LYMP2-015 (AID 971); conditions: LYMP2-015 lymphoblastoid cell viability; series mostly up to 92.2 µM;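 also: 0% = DMSO only and full effect = 92 µM tetraoctylammonium bromide; nearly all actives have a fitted effect of over 55% in size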
Method in brief: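 Acute toxicity was scored as a concentration-dependent drop in intracellular ATP in lymphoblastoid cells after 24 hr compound exposure in complete medium. Detection used CellTiter-Glo luciferase luminescence.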

[15] = Cell Viability - LYMP2-017 (AID 972); conditions: LYMP2-017 lymphoblastoid cell viability; series mostly up to 92.2 µM;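 also: cells exposed to compound for 24 hours at 37 °C; % is scaled to controls: 0 for no effect and ±100 for the full control effect; nearly all actives have a fitted effect of over 55% in size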
Method in brief: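 Steps: plate 2500 lymphoblastoid cells per well; incubate 5 hr at 37 C; add compound across a concentration series and incubate 24 hr at 37 C; add CellTiter-Glo and read luminescence after 30 min at room temperature; fit Hill curves for AC50.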

[16] = Cell Viability - LYMP2-007 (AID 979); conditions: LYMP2-007 lymphoblastoid cell viability; series mostly up to 92.2 µM;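 also: cells exposed to compound for 24 h before reading; 0% = DMSO only and the negative end = 92 µM tetraoctylammonium bromide; nearly all actives have a fitted effect of over 60% in size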
Method in brief: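 Acute toxicity is scored as a concentration-dependent fall in intracellular ATP in human lymphoblastoid cells treated 24 hr at 37 C, measured by luciferase luminescence; Hill-equation modelling yields AC50.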

[17] = qHTS Assay for Identification of Small Molecule Inducers of Hypoxia Response (AID 2120; active = well fitted curve in the direction sought with a large enough effect in the signal ratio, with a control signal flat, not every such curve was filed as active; the % refers to the signal ratio; also: 0% is about no effect); conditions: hypoxia response reporter cells, beta-lactamase ratio readout; series mostly up to 104 µM
Method in brief: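 Induction of beta-lactamase reporter activity was measured in CellSensor HRE-bla ME-180 cells after 17 h compound treatment at 37 degrees C, using CCF4 substrate and the 460nm/530nm emission ratio to derive AC50 values.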

[18] = biological target: Peroxisome proliferator-activated receptor alpha (Homo sapiens) (UniProt Q07869); assay: qHTS assay for small molecule agonists of the peroxisome proliferator-activated receptor alpha (PPARalpha) signaling pathway (AID 651778); conditions: PathHunter PPARalpha complementation, chemiluminescence, 6 h; hits give high values; also: % of control where 0% means no effect
Peroxisome proliferator-activated receptor alpha (Homo sapiens), sequence (Q07869 whole entry, looked up): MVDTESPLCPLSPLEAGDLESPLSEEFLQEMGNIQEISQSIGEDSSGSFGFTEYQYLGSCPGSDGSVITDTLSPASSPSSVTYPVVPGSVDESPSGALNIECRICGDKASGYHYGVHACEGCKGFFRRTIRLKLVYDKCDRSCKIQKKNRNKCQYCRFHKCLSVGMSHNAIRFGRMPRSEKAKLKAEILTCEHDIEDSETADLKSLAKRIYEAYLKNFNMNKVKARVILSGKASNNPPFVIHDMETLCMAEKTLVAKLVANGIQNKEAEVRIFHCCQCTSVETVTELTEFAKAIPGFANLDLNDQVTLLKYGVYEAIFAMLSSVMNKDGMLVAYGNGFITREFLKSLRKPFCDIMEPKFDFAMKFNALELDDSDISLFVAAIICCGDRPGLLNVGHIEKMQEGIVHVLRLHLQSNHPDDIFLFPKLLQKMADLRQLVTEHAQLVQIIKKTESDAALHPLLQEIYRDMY
Method in brief: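 Cells plated at 2,000/well and held overnight at 37 C, 5% CO2, then compound added by pin tool for 6 hr; after PathHunter detection reagent and 60 min at room temperature, chemiluminescence from enzyme complementation was read.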

[19] = qHTS assay for small molecule agonists of the antioxidant response element (ARE) signaling pathway measured by Nrf2-dependant transcriptional activity - cell viability counter screen (AID 720653; active = well fitted curve in the direction sought with a large enough effect in the repeat runs; an effect the other way counts as inactive or inconclusive; also: % is scaled to controls: 0 for no effect and ±100 for the full control effect); conditions: ARE-bla HepG2 viability, CellTiter-Glo ATP luminescence, 16 h; hits give low values
Method in brief: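 ARE-bla HepG2 cells (2,000/well) rested 5 hrs at 37C/5% CO2, then exposed to compounds in DMSO for 16 hrs. Viability was read in the same wells as intracellular ATP by luminescence, 30 min at room temperature after reagent addition.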

[20] = qHTS assay for cell viability of the p53RE-bla HCT-116 cell line (AID 743292); conditions: p53RE-bla HCT-116 viability, ATP luminescence, 16 h; series mostly up to 95 µM; also: % is scaled to controls: 0 for no effect and ±100 for the full control effect; nearly all actives have a fitted effect of over 55% in size
Method in brief: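 ATP-based luminescence, 16 h compound exposure at 37 C, p53RE-bla HCT-116 cells at 4,000/well.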

C=CC(=O)OCC(C)C
inactive: Potency [1] > 92 µM | Potency [2] | outcome [3] | outcome [4] | outcome [5] | Potency [6] | caspase-3 activation [7] -0.317% | Potency [8] | outcome [9] | outcome [10] | outcome [11] | Potency [12] | Potency [13] | Potency [14] | Potency [15] | Potency [16] | Potency [17] | max response [18] 3.76% | max response [19] -10.1% | Potency [20]

C=C(C)CCl
inactive: Potency [1] > 92 µM | Potency [2] | outcome [3] | outcome [4] | outcome [5] | Potency [6] | caspase-3 activation [7] -0.774% | Potency [8] | outcome [9] | outcome [10] | outcome [11] | Potency [12] | Potency [13] | Potency [14] | Potency [15] | Potency [16] | Potency [17] | max response [18] 1.24% | max response [19] -2.48% | Potency [20]

Oc1c(Cl)c(Cl)cc(Cl)c1Cl
inactive: Potency [1] > 92 µM | Potency [2] | outcome [3] | outcome [4] | outcome [5] | Potency [6] | caspase-3 activation [7] -2.19% | Potency [8] | outcome [9] | outcome [10] | outcome [11] | Potency [12] | Potency [13] | Potency [14] | Potency [15] | Potency [16] | Potency [17] | max response [19] -2.21% | Potency [20]

Cc1ccc2c(c1N)C(=O)c1ccccc1C2=O
inactive: Potency [1] > 92 µM | outcome [3] | outcome [4] | outcome [5] | Potency [6] | caspase-3 activation [7] -8.32% | outcome [9] | outcome [10] | outcome [11] | Potency [12] | Potency [13] | Potency [14] | Potency [15] | Potency [16] | Potency [17] | max response [18] -8.43% and -4.54% | max response [19] -21.8% and -21.2% | Potency [20]

CSSC
inactive: Potency [1] > 92 µM | Potency [2] | outcome [3] | outcome [4] | outcome [5] | Potency [6] | caspase-3 activation [7] -3.42% | Potency [8] | outcome [9] | outcome [10] | outcome [11] | Potency [12] | Potency [13] | Potency [14] | Potency [15] | Potency [16] | Potency [17] | max response [18] -6.95% | max response [19] 1.42% | Potency [20]
